The list is not random: actives were taken first. Their share in the collection is about 2.3%.
CHRM1 PAM: positive allosteric modulators of human M1 muscarinic receptor; CHO-K1 hM1, Fluo-8 calcium fluorescence, ACh EC20; 0% = ACh EC20, 100% = maximal ACh; activation, % at 3 µM; P11229; hit rate 0.088% among 360,000; in the data active means activation above about 19%, passing the limit was not always enough
Target sequence (P11229 whole entry, looked up): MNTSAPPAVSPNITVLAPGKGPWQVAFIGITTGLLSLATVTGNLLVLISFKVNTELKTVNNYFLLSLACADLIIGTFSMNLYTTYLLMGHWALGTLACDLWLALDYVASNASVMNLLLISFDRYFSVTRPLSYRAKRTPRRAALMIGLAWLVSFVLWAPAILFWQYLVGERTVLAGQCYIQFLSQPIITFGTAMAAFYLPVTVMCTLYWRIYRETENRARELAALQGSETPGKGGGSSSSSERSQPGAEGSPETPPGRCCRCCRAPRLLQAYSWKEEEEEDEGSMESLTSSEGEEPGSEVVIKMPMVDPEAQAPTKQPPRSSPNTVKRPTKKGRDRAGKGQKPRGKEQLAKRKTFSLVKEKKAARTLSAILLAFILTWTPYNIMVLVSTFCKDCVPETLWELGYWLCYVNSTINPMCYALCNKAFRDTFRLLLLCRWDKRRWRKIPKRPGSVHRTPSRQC
CHRM1 antagonist: human CHRM1 antagonism; inhibition, % at 3 µM; hit rate 1.3% among 360,000; CHO-K1 hM1, Fluo-8 calcium fluorescence, ACh EC80 antagonist; P11229;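 active means percent inhibition above its own plate's cutoff, namely the mean of that plate's compound wells plus 3 SD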;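 further: peak over basal fluorescence ratio during 140 s after agonist addition; 0% = ACh EC80 plus DMSO and 100% = DMSO alone without agonist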
M1 PAM parental: counter-screen for M1 PAMs: effect in parental CHO-K1 cells; activation, % at 3 µM; hit rate 0.02% among 360,000; AID 602247; ATP EC20, Fluo-8 calcium fluorescence; 0% at ATP EC20, 100% at ATP max;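 active means activation above the run cutoff, the mean activation of all test compounds plus 3 SD, cut at about 40% in these data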;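 further: peak over basal fluorescence ratio in a 140 s read after ATP addition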
CHRM1 agonist: activates human CHRM1 receptor; P11229; CHO-K1 hM1, Fluo-8 calcium fluorescence, agonist mode; 0% DMSO, 100% acetylcholine EC100; activation, % at 3 µM; hit rate 0.33% among 360,000; AID 588814;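 active means activation above the run's mean compound activation plus 3 SD, cut at about 16% in these data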;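 further: peak over basal fluorescence ratio within a 140 s kinetic read after compound addition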
M1 ag parental: counter-screen for M1 agonists: effect in parental CHO-K1 cells; Fluo-8 calcium fluorescence; scaled to maximal ATP response, vehicle zero; activation, % at 3 µM; hit rate 0.48% among 360,000; AID 602248; in the data active means activation above about 15%;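 further: untransfected CHO-K1 host cells lacking M1 receptor as counterscreen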
CHO-K1 Ca antag: nonselective inhibitor or artifact in parental CHO-K1 cells | ATP-induced calcium, Fluo-8 fluorescence | inhibition, % at 3 µM | hit rate 0.6% among 360,000 | AID 602250;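 active means inhibition above a per-plate cutoff, the plate's mean sample inhibition plus 3 SD, cut at about 24% in these data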;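 further: 0% = DMSO plus EC80 ATP and 100% = DMSO alone without ATP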
An asterisk follows results filed as active; nt = not tested or not shown.

SMILES | CHRM1 PAM | CHRM1 antagonist | M1 PAM parental | CHRM1 agonist | M1 ag parental | CHO-K1 Ca antag
CSc1nc(N)nc(SCC(=O)Nc2ccc(Cl)cc2)c1C#N | -1 | 6 | 2 | 2 | 7 | 0
COc1cc(S(=O)(=O)N2CCN(C)CC2)c(OC)cc1Cl | 12 | -2 | -7 | -2 | 0 | 24*
COc1ccc(CNC(=O)c2cc(=O)c3cc(C)cc(C)c3o2)cc1 | 18 | -27 | 16 | 0 | 1 | -14
c1ccc(COc2ccc(OCCCCN3CCCC3)cc2)cc1 | -21 | 35* | 25 | -4 | 7 | -8
CC1CN(c2nc3c(c(=O)n(C)c(=O)n3C)n2Cc2c(F)cccc2Cl)CC(C)O1 (configuration not stated) | 7 | -8 | 18 | 18* | 0 | -1
CC1(C)CC(=O)C(C=NCCN2CCN(CCCCS(=O)(=O)O)CC2)=C(O)C1 | 2 | 4 | -8 | -3 | 0 | 25*
CC(=O)Nc1cccc(NC(=O)CSc2nnc3ccc(-c4cccnc4)nn23)c1 | 0 | -6 | -9 | 2 | 0 | 2
Cc1cc(Br)ccc1OCCCCN1CCC(C)CC1 | -27 | 53* | -2 | -11 | 3 | 5
COc1ccc(C2CC(=O)C=C(NNS(=O)(=O)c3ccc(C)cc3)C2)cc1 (configuration not stated) | 6 | 5 | -6 | -1 | 2 | 9
O=C(CSc1ccc([N+](=O)[O-])cn1)Nc1cc(C(F)(F)F)ccc1N1CCOCC1 | 9 | -12 | -14 | -3 | 1 | -4
CCOC(=O)c1ccccc1NC(=O)CSc1nc2[nH]ncc2c(=O)[nH]1 | -11 | 35* | -20 | 0 | 0 | 8
Cc1noc(C)c1CCC(=O)N1CCCC(N2CCN(c3ccc(F)cc3)CC2)C1 (configuration not stated) | -5 | -2 | 1 | -6 | 0 | -2
O=S1(=O)CCC(NC(=S)Nc2ccc3ccccc3c2)C1 (configuration not stated) | 6 | -10 | -5 | -2 | 1 | -7
Cc1cccc(OCc2n(CC(=O)OC3CC(C)CCC3C(C)C)c3ccccc3[n+]2C)c1 (configuration not stated) | -31 | 38* | 14 | -7 | 9 | 14
CCOC(=O)CC[C@H](NC(=O)Cn1cnc(C(=O)Nc2ccc(C)c(C)c2)n1)C(=O)OCC | 4 | -12 | 18 | -4 | 2 | -14
CNC(=O)/C(C#N)=C/c1ccc(-c2ccccc2[N+](=O)[O-])o1 | 6 | 1 | -18 | -6 | 0 | 27*
COC(=O)c1ccc(C23CC4(C2)[C@H](CN(C)[C@@H]4c2ccccc2)C3c2ccc(C(F)(F)F)cc2)cc1 (some centres not stated) | -4 | 8 | -10 | -8 | 4 | 2
CN(C)c1ccc(/C=C2\SC(=S)N(Nc3ncc(C(F)(F)F)cc3Cl)C2=O)cc1 | -18 | 61* | 6 | 37* | 21* | 39*
CCCCOCP(=O)(CC)COCCCC | 6 | -4 | 10 | -2 | 0 | -6
Cc1cc(-c2ccccc2)nc(Nc2nc3c(C)cccc3c(=O)[nH]2)n1 | 10 | -12 | 11 | -4 | 1 | -5
Cn1c2nc(=O)n(-c3ccccc3)c(=O)c-2nc2c1CCCC2 | 4 | -11 | 13 | 1 | 4 | 0
N#CCCN1CCN(CCC#N)C1=S | -3 | 1 | -1 | 16* | 1 | -6
COc1cc(C(C)=O)ccc1OCC(=O)Nc1ccc(C)c(S(=O)(=O)N2CCCCCC2)c1 | -23 | 37* | -16 | 0 | 16* | 8
COC(=O)[C@]12CCCCC=C1N(Cc1ccc(Cl)cc1Cl)C(=O)[C@H](CC(=O)NCc1cccc(C(F)(F)F)c1)C2 | nt | nt | 5 | nt | 1 | -18
Cc1c(C)c2ccc(OCC(=O)N[C@@H](Cc3c[nH]c4ccccc34)C(=O)O)cc2oc1=O | 2 | -7 | -16 | -2 | 0 | 29*
SMILES | CHRM1 PAM | CHRM1 antagonist | M1 PAM parental | CHRM1 agonist | M1 ag parental | CHO-K1 Ca antag
CNC(C)C(=O)NC(C(=O)N1CCCC1C(=O)Nc1ccc2[nH]ccc2c1)C(C)C (configuration not stated) | 3 | -10 | 22 | -3 | 1 | -12
O=C(NCCN1CCOCC1)C1CCN(c2ncnc3c2sc2cccc(F)c23)CC1 | -3 | 0 | 7 | -4 | 1 | 14
COc1ccc(/C=N/NC(=O)c2nnn(-c3nonc3N)c2-c2cccs2)cc1OC | -1 | 0 | -2 | 0 | 6 | 2
CCCCN(C(=O)C1CCCC1)c1c(N)n(CC(C)C)c(=O)[nH]c1=O | 30* | -27 | 7 | 1 | 0 | -15
O=C(Nn1c(C2CCCCC2)nc2ccccc2c1=O)c1ccc([N+](=O)[O-])cc1 | 11 | -3 | -14 | -3 | 0 | 24*
COc1ccc(Cc2nnc(NC(=O)c3ccc(C)cc3)s2)cc1OC | 4 | -8 | 2 | -3 | 0 | -11
Cc1ccc(Nc2nc3nonc3[nH]c2=O)cc1Cl | -16 | 13 | -13 | 1 | 0 | 30*
CC(=O)c1c(C)[nH]c(C(=O)COC(=O)C2(C)CC2(Cl)Cl)c1C (configuration not stated) | -14 | 20 | 2 | 1 | 20* | -7
C=CCC[C@@H](Cc1ccc(F)cc1)C(=O)OC[C@H](Cc1c[nH]c2ccccc12)NC(=O)[C@@H](CC=C)CC(=O)NCCO | 5 | 1 | 2 | 1 | 18* | 8
CCOc1cccc(-c2c(C(=O)N/N=C/c3ccncc3)nnn2-c2nonc2N)c1 | 6 | -12 | 4 | 3 | 1 | 3
Cn1nc(C(F)(F)F)c(C(=O)Nc2ccc(F)cc2F)c1Sc1cccc(C(F)(F)F)c1 | -16 | 34* | -6 | -4 | 1 | -10
COc1ccc(C(C(=O)NC2CCCC2)N(C(=O)c2ccoc2C)c2ccc(C)c(C)c2)cc1 (configuration not stated) | -6 | 8 | -14 | -10 | -1 | 25*
O=C(c1ccc(OC2CCN(CCc3ccccc3)CC2)cc1)N1CCCC1 | -10 | 9 | 11 | -5 | 2 | -8
COc1cc2c(cc1OC)CN(C(=S)Nc1ccccc1Cl)CC2 | 0 | 3 | -3 | 2 | 17* | 9
CC(NC(=O)c1ccc(Cl)c(S(=O)(=O)N2CCCCCC2)c1)c1cccnc1 (configuration not stated) | -27 | 37* | 4 | -7 | 3 | -10
CCOC(=O)C1CCN(Cc2cccc(Oc3ccc(Cl)cc3)c2)CC1 | -25 | 28* | 3 | -11 | 0 | -9
O=C(O)CCCn1cc(NC(=O)c2c(F)cccc2F)cn1 | -1 | 5 | -4 | -6 | 16* | 15
O=C1c2cccc3cccc(c23)C(=O)N1Cc1ccccn1 | 1 | -5 | 27 | -4 | 0 | -10
O=C(NCCN1CCOCC1)c1ccc2c(c1)N(Cc1ccccc1)C(=O)c1ccccc1S2 | -1 | 10 | 13 | -2 | 0 | 1
Cc1ccc(S(=O)(=O)N2CCN(C)CC2)cc1C | -2 | 0 | -1 | -5 | 0 | -2

Source: PubChem
